From ChEMBL document CHEMBL3988442, “University of Dundee, Small-Polar-MMV Screening Library” (2021)
For some assays here: Entries with a potency or affinity are not part of this list.

Columns and labels:
Set-up in all cases: scale not given: direction of the effect not stated beside the values
[1] = biological target: Protein translocase subunit SecA (Escherichia coli (strain K12)) (UniProt P10408); assay: Assay to Identify E. coli SecA ATPase Inhibitors; format: functional; conditions: 30 µM
[2] = biological target: T1, Ubiquitin-activating enzyme e1, putative (Leishmania donovani (strain BPK282A1)) (UniProt E9BSI1); assay: Leishmania donovani Ubiquitin Activating Enzyme (LdE1); format: functional; conditions: 30 µM
T1 sequence (whole entry): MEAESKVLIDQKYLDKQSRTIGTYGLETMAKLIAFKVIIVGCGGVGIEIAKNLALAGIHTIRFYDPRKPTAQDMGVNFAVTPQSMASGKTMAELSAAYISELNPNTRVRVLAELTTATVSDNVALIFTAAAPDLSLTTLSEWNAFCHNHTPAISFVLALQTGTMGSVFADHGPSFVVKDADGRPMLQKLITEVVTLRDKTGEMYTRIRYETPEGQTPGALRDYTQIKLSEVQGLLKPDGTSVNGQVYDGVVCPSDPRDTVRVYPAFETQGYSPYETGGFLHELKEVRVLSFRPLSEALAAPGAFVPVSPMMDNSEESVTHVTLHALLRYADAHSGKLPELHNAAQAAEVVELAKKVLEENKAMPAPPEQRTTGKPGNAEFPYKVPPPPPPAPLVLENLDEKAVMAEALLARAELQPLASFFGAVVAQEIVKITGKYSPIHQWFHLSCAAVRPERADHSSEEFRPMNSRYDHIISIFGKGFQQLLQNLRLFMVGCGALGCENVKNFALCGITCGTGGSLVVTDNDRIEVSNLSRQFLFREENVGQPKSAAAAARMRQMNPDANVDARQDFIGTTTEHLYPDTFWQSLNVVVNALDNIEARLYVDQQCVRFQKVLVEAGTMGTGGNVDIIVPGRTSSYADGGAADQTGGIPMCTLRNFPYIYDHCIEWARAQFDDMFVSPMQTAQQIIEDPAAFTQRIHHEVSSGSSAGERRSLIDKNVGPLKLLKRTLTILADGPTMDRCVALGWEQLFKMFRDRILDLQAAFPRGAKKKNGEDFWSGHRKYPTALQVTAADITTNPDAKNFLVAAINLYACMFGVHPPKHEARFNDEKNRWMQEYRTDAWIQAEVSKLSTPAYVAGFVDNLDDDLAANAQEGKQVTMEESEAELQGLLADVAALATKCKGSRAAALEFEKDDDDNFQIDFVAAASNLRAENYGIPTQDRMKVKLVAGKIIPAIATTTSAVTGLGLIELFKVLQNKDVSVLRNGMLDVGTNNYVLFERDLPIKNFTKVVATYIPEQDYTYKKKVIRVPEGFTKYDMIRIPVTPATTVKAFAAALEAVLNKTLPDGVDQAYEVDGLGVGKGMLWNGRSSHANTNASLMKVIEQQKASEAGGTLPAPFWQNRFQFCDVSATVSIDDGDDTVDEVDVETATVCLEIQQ

[3] = biological target: AMP-activated protein kinase, AMPK (Homo sapiens) (UniProt P54646+O43741+P54619+Q9UGJ0+Q9Y478+Q13131+Q9UGI9); assay: AMP-dependent Kinase enzyme assay. An in vitro enzyme assay that detects ADP turnover that is directly proportional to AMPK activity. This uses naive AMPK that is activated during the assay with MK-8722; format: functional; conditions: 30 µM
[4] = biological target: Sialic acid-binding Ig-like lectin 9 (Homo sapiens) (UniProt Q9Y336); assay: Hs-Siglec9 ALPHAscreen SOP 20170721; conditions: 10 µM
Sequence of Sialic acid-binding Ig-like lectin 9 (Homo sapiens) (Q9Y336 whole entry): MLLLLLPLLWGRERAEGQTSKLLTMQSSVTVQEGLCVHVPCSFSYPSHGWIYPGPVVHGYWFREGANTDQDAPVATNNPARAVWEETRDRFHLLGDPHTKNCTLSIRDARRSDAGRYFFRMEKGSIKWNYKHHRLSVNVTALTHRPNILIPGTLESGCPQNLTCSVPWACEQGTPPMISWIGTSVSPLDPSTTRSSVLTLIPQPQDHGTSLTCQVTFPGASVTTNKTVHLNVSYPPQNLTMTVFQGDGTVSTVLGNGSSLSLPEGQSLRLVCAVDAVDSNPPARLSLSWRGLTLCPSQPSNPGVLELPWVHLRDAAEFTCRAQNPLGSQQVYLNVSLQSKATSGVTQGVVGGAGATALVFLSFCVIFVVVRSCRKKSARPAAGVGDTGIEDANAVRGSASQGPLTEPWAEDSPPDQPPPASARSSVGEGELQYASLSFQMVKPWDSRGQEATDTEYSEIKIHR

Trypanosoma cruzi = assay: Trypanosoma cruzi phosphomannomutase and mannose-1-phosphate guanylyltransferase assay; format: functional; conditions: 10 µM
[5] = biological target: T2, Arginase-2, mitochondrial (Homo sapiens) (UniProt P78540); assay: in vitro enzyme assay to detect the production of urea directly proportional to the activity of Arginase II; format: functional; conditions: 33.3 µM; note: in the data most compounds retested in dose-response had high values
T2 sequence (whole entry): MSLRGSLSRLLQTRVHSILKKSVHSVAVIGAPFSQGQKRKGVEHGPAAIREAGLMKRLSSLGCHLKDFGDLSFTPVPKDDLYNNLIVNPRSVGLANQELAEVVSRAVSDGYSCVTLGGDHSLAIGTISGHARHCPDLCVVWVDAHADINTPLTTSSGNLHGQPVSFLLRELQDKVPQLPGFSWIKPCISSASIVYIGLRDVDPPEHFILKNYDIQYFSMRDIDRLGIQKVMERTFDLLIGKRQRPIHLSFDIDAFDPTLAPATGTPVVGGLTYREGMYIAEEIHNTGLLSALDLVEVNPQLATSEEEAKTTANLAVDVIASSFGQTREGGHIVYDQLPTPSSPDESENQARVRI

[6] = biological target: T3, Proteasome subunit beta (Trypanosoma cruzi) (UniProt O96673); assay: Trypanosoma cruzi proteasome chymotrypsin-like activity (TcProtChymo) assay.; note: in the data most compounds retested in dose-response had high values; format: functional; conditions: 9.37 µM
T3 sequence (whole entry): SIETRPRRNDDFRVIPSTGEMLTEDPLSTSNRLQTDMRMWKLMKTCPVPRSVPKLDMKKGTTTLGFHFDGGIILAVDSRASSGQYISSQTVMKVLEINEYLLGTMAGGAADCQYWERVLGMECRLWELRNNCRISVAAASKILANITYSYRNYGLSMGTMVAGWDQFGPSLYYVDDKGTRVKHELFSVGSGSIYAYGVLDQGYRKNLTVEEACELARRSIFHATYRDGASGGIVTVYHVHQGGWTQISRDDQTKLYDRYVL

Homo sapiens = organism: Homo sapiens; assay: To identify inhibition of the IFN signalling (Jak-Stat) pathway via expression of an eGFP reporter gene under the control of an IFN-stimulated response element (ISRE) containing MxA promoter.; format: functional; conditions: 30 µM
[7] = biological target: T4, Tyrosyl-tRNA synthetase, putative (Trypanosoma cruzi (strain CL Brener)) (UniProt Q4DSP6); assay: Trypanosoma cruzi tyrosyl tRNA synthetase (TcYRS) _High Tyrosine SOP; format: functional; conditions: 30 µM; note: in the data most compounds retested in dose-response had high values
T4 sequence (whole entry): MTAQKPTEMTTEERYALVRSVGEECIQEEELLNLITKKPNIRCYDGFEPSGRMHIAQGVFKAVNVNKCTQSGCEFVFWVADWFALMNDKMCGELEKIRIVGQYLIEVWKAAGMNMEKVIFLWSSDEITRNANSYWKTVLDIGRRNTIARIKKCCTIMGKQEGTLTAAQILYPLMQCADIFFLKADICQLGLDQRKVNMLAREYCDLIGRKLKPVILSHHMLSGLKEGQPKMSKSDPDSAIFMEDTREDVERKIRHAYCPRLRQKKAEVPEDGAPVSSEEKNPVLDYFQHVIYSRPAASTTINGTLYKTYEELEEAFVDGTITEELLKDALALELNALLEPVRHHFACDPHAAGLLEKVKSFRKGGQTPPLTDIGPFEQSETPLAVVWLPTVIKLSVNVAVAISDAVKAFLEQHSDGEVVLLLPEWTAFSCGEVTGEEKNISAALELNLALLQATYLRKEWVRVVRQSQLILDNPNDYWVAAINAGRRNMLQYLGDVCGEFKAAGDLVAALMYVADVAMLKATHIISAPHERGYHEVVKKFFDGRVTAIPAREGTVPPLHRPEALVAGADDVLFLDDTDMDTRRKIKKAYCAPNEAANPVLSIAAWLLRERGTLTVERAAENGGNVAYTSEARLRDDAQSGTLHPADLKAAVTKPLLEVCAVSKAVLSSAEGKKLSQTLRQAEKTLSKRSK

[8] = biological target: T4, Tyrosyl-tRNA synthetase, putative (Trypanosoma cruzi (strain CL Brener)); assay: Trypanosoma cruzi tyrosyl tRNA synthetase (TcYRS) SOP; format: functional; conditions: 30 µM
[9] = biological target: Chromo domain-containing protein 1 (Saccharomyces cerevisiae (strain ATCC 204508 / S288c) (Baker's yeast)) (UniProt P32657); assay: ScCHD-1 Enzyme Inhibition Assay; format: functional; conditions: 30 µM; note: in the data most compounds retested in dose-response had high values
Sequence of Chromo domain-containing protein 1 (Saccharomyces cerevisiae (strain ATCC 204508 / S288c) (Baker's yeast)) (P32657 whole entry, the tested form may be a part): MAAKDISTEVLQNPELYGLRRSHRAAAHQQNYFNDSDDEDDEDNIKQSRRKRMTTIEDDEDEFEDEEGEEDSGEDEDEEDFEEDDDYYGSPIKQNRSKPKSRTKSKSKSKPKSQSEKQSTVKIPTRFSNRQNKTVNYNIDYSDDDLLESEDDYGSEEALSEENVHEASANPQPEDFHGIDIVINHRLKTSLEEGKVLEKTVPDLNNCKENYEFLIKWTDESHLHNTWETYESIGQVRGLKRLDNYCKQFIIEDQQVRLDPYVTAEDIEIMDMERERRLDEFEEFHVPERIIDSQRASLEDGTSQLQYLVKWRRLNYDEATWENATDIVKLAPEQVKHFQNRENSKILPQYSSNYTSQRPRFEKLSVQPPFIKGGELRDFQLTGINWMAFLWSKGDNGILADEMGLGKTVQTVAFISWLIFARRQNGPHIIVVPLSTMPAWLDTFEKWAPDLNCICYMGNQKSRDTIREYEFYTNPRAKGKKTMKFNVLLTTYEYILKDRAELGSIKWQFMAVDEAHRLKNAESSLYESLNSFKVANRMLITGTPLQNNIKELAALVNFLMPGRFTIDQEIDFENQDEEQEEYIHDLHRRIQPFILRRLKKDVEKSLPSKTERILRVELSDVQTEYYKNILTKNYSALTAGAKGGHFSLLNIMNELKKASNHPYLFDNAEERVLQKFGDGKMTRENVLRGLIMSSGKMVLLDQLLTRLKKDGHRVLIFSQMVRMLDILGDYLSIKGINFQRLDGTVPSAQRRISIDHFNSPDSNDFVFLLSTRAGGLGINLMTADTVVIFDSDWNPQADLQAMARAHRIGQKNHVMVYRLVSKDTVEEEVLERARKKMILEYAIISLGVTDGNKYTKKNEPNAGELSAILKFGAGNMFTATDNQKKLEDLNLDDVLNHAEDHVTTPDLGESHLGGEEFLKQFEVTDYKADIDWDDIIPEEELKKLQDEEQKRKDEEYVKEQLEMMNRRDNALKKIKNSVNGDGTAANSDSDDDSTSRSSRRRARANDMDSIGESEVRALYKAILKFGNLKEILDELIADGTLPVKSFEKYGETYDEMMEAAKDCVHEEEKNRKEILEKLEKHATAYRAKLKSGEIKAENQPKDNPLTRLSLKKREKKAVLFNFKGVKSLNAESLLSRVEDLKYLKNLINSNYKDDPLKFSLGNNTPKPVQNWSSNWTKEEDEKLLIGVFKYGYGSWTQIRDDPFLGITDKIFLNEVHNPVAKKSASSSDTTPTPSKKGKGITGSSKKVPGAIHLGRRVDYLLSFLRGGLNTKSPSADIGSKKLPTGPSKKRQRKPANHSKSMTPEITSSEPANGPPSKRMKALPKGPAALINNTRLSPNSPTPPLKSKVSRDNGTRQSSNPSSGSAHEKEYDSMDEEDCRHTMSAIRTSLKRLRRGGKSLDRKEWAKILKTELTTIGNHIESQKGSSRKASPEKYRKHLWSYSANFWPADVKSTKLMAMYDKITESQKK

Sequence of Protein translocase subunit SecA (Escherichia coli (strain K12)) (P10408 whole entry): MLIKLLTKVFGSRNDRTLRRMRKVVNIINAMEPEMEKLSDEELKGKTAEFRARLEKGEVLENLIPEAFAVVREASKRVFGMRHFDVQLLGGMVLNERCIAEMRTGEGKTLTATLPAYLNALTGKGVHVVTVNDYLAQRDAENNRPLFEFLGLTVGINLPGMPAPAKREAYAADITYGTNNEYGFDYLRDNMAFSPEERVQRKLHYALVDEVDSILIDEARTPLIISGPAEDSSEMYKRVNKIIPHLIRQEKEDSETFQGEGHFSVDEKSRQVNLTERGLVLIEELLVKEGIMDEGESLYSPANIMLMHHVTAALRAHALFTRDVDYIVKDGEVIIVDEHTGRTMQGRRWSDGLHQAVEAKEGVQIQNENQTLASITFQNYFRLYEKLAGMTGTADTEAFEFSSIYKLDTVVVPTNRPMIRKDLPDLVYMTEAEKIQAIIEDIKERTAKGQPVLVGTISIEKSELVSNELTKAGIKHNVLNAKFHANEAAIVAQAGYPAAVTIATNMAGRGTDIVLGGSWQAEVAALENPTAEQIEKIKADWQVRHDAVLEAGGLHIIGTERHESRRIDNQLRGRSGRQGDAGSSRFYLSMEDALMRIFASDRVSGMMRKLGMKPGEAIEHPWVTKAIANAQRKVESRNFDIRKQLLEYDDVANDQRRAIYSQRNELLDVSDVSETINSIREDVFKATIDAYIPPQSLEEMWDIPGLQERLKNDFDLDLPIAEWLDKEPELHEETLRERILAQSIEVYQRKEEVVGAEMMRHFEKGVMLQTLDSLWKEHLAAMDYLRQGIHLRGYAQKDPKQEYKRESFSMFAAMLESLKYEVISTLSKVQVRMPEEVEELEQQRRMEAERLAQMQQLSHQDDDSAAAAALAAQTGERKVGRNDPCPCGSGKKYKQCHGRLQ

Compound	Percent Effect [1] [%]	Percent Effect [2] [%]	Percent Effect [3] [%]	Percent Effect [4] [%]	Percent Effect (Trypanosoma cruzi) [%]	Percent Effect [5] [%]	Percent Effect [6] [%]	Percent Effect (Homo sapiens) [%]	Percent Effect [7] [%]	Percent Effect [8] [%]	Percent Effect [9] [%]
c1cn(Cc2nnc(C3CCN(C4CCOCC4)CC3)n2C2CC2)cn1	-3.73	2.67	-3.77	-0.983	-3.21	0	26.7	21.6	2.73	3.7	-5.45
O=C(NCCNc1ccccn1)N1CCSCC1	-7.13	5.41	23.3	-0.67	-4.43	0.802	6.67	5.29	1.48	1.24	-1.12
COc1ccc(OC)c(CCNC(=O)NC(C)Cn2ccnc2)c1 (configuration not stated)	-2.99	10.5	-9.22	-3.09	-9.77	-6.13	5.35	34.6	-1.47	4.88	-5.83
O=C(NCc1cn2c(n1)CN(CC1CCOCC1)CC2)C1CCC1	-8.08	-2.7	4.27	1.46	-2.73	-1.25	12.9	5.25	2.97	1.22	-0.655
O=C(CCCNC(=O)C1CC1)Nc1cnn(-c2ccccc2Cl)c1	-2.62	5.41	-9.02	0.665	7.33	-3.51	5.03	-1.9	5.94	13.4	-3.58
Cn1ccnc1CN1CCN(CCOc2ccccc2C#N)CC1	-0.0443	21.1	4.11	-9.14	-3.83	5.4	5.67	18.9	7.39	13.6	-1.99
COc1cccc2c1ccn2CCC(=O)NCCCC(=O)O	-1.03	20	1.22	-4.11	-4.32	-2.99	13.5	-6.02	5.29	5.13	-9.24
COc1cccc2c1OCC(CNC(=O)CNC(N)=O)C2 (configuration not stated)	-5.81	10.8	-3.03	22.4	7.33	1.24	4.72	-5.45	5.38	13.6	-9.37
Cc1ccc(C(=O)NC(CN2CCCC2=O)c2ccccc2)c(=O)[nH]1 (configuration not stated)	-4.18	21.9	-6.93	17.4	5.88	29.6	9.23	2.33	5.38	15	-5.93
CCn1ccnc1CN1CCCC(CO)(Cc2cccc(Cl)c2)C1 (configuration not stated)	-5.53	2.7	-2.31	28.9	3.23	-1.24	3.18	-2.28	2.15	11.1	-1.59
COCCCN(C)C1CCCN(Cc2noc(C)n2)C1 (configuration not stated)	-1.35	2.7	-5.43	12.9	4.18	-0.554	-3.05	11.9	3.96	15.8	-1.13
CC(C)NC(=O)N1CCN(C(=O)N(C)C)CC2(CC(=O)N(C)C2)C1 (configuration not stated)	-3.05	13.5	-4.22	1.04	1.56	6.25	18.5	7.62	8.91	13.4	-7.18
Cn1c(CN2CCCC2)nnc1C1CCCN(C(=O)C2CCOCC2)C1 (configuration not stated)	-3.02	5.41	-5.63	28.6	5.99	22.9	8.1	6.46	4.76	4.88	-11.7
CCOC(=O)[C@]12CCCN(Cc3nccs3)C[C@H]1CN(CCN(C)C)C2	-2.1	13	1.26	-3.57	-0.493	7.1	16.2	8.87	2.12	8.97	-10.9
CCOCCCn1c(NC(=O)c2ccc(C)nc2)nc2ccccc21	-10.1	7.79	10.5	3.52	2.25	0	4.56	-7.49	4.85	14.6	0.139
Cc1csc(CN2CC[C@H]3C[C@H](c4nnc(C)[nH]4)O[C@@H]3C2)n1	1.54	16.4	0.599	0.797	-0.397	2.4	9.33	17.3	3.12	-102	-5.22
CCn1cc(CN(C)C(=O)c2cccc(CCC(C)(C)O)c2)cn1	-5.71	5.33	-1.82	-0.5	-5.36	1.04	15	9.2	7.1	6.17	-6.76
Cn1cccc1C1CCCN1C(=O)NCCCn1cccn1 (configuration not stated)	-1.96	2.67	-3.95	-0.718	-0.0974	-2.08	6.28	8.34	4.92	8.64	-1.47
O=C(c1ccncc1)N1C[C@@H]2CC[C@H](C1)N(C(=O)N1CCOCC1)C2	-0.807	2.67	-4.2	3.79	-4.38	4.69	15.5	10.6	6.01	13.6	-5.41
CC1CN(C)c2ccccc2CN1C(=O)c1ccc[nH]1 (configuration not stated)	-4.68	5.48	-8.65	-2.78	-0.196	0.455	12.9	20.4	5.38	10	-4.57
COc1ccc(Cc2cccc(C3CCN(C)CC3)n2)cc1	-2.99	-55.4	8.96	9.53	-0.395	-1.62	6.55	2.93	5.38	1.3	1.29
CCc1nc(CN2CCCC(NCc3cc(C)no3)C2)no1 (configuration not stated)	-1.34	-28.6	1.07	-1.38	3.82	-3.16	5.42	5.74	3.81	7.06	-11.5
